Source: ChEMBL document CHEMBL2218924, “A broad activity screen in support of a chemogenomic map for kinase signalling research and drug discovery” (Biochem J, 2013)

Legend:
[1] = biological target: Death-associated protein kinase 1 (Homo sapiens) (UniProt P53355); conditions: at 10 µM
[2] = biological target: Death-associated protein kinase 2 (Homo sapiens) (UniProt Q9UIK4); conditions: at 1 µM
[3] = biological target: Death-associated protein kinase 2 (Homo sapiens) (UniProt Q9UIK4); conditions: at 10 µM
[4] = biological target: T1, Serine/threonine-protein kinase DCLK2 (Homo sapiens) (UniProt Q8N568); conditions: at 1 µM
T1 sequence (whole entry): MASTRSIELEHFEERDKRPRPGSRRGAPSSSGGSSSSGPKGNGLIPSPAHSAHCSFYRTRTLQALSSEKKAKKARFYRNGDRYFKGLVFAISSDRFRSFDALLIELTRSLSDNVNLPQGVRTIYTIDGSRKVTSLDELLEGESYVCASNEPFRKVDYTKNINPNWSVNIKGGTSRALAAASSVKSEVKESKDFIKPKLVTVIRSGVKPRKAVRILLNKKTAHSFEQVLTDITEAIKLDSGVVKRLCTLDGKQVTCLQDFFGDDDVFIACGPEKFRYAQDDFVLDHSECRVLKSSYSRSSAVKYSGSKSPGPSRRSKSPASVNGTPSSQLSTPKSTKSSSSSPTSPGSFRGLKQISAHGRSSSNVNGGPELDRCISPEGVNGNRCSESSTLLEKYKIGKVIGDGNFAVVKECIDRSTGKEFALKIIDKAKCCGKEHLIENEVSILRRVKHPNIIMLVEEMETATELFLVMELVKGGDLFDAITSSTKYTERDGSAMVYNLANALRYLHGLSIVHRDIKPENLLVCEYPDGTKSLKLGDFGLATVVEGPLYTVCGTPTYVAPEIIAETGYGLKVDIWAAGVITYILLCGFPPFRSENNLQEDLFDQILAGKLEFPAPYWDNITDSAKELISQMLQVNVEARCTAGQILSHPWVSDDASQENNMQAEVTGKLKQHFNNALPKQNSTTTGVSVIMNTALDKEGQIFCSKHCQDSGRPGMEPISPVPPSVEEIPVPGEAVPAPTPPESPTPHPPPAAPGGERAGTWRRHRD

[5] = biological target: T1, Serine/threonine-protein kinase DCLK2 (Homo sapiens); conditions: at 10 µM
[6] = biological target: T2, Discoidin domain-containing receptor 2 (Homo sapiens) (UniProt Q16832); conditions: at 1 µM
T2 sequence (whole entry): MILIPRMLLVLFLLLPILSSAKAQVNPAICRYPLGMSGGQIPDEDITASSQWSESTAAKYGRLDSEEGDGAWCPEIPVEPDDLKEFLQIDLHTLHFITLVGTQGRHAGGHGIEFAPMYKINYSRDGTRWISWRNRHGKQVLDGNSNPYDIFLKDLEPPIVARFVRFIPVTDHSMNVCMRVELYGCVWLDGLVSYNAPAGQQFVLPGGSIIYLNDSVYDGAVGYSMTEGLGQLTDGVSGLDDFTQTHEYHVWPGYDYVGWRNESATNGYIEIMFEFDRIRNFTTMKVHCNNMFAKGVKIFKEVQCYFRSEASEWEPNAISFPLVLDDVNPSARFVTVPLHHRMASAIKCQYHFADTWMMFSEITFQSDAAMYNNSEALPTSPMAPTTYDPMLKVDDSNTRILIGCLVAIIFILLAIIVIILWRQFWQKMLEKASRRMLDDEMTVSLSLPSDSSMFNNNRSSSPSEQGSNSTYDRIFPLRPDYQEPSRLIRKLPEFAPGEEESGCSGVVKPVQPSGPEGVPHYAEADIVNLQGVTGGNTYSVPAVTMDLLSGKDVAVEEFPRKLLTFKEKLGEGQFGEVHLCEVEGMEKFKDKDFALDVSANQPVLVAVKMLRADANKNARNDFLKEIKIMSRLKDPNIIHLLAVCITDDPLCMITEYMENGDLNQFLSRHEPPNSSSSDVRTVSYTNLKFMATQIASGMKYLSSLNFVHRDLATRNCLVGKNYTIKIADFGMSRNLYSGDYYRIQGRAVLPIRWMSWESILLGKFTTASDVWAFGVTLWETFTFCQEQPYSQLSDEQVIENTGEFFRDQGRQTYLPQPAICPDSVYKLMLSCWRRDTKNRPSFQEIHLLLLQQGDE

[7] = biological target: T2, Discoidin domain-containing receptor 2 (Homo sapiens); conditions: at 10 µM
[8] = biological target: T3, Myotonin-protein kinase (Homo sapiens) (UniProt Q09013); conditions: at 1 µM
T3 sequence (whole entry): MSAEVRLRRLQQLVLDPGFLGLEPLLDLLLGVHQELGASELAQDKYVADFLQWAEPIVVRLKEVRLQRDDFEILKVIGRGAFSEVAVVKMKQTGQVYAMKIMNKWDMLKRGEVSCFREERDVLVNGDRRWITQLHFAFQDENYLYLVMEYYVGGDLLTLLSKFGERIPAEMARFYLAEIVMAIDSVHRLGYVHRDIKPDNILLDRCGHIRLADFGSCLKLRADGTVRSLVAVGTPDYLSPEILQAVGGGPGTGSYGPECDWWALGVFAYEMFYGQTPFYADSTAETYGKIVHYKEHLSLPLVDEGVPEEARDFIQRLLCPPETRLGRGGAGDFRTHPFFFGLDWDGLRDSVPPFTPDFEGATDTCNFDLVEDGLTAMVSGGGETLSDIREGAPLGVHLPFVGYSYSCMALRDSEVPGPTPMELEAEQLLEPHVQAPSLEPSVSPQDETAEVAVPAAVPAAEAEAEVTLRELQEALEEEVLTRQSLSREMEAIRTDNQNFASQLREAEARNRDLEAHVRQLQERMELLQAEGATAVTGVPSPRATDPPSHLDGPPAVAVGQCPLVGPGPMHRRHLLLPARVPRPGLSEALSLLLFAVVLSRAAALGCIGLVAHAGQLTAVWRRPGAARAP

[9] = biological target: T3, Myotonin-protein kinase (Homo sapiens); conditions: at 10 µM
[10] = biological target: T4, Serine/threonine-protein kinase 17A (Homo sapiens) (UniProt Q9UEE5); conditions: at 1 µM
T4 sequence (whole entry): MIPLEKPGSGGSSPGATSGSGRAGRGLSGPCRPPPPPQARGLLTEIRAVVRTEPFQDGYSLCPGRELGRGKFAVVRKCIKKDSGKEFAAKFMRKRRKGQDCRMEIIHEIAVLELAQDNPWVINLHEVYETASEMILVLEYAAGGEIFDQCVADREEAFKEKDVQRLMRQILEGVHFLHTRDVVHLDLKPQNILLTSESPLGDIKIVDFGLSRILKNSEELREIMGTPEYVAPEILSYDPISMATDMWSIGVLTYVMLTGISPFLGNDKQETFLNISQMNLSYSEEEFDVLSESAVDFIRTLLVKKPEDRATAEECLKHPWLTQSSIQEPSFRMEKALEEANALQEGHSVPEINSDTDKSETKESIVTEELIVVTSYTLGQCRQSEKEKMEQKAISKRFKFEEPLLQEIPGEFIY

[11] = biological target: T4, Serine/threonine-protein kinase 17A (Homo sapiens); conditions: at 10 µM
[12] = biological target: T5, Dual specificity tyrosine-phosphorylation-regulated kinase 2 (Homo sapiens) (UniProt Q92630); conditions: at 1 µM
T5 sequence (whole entry): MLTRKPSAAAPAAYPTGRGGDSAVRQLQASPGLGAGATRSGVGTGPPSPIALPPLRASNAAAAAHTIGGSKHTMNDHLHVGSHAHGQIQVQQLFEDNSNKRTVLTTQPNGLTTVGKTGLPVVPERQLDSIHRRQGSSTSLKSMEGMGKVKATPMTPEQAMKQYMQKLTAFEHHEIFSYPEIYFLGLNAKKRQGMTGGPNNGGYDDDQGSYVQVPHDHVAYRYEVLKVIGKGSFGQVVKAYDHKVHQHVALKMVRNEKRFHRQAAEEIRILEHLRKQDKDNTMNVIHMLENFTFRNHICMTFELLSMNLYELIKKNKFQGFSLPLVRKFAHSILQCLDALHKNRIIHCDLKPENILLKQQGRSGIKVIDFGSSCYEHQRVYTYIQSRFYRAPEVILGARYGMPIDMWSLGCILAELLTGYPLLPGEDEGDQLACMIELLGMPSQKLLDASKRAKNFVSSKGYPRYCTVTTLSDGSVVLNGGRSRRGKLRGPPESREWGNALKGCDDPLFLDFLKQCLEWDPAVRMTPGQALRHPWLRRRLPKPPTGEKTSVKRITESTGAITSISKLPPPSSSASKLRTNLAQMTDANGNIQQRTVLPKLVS

[13] = biological target: T5, Dual specificity tyrosine-phosphorylation-regulated kinase 2 (Homo sapiens); conditions: at 10 µM
[14] = biological target: Epidermal growth factor receptor (Homo sapiens) (UniProt P00533); conditions: at 1 µM
[15] = biological target: Epidermal growth factor receptor (Homo sapiens) (UniProt P00533); conditions: at 10 µM
[16] = biological target: T6, Ephrin type-A receptor 1 (Homo sapiens) (UniProt P21709); conditions: at 1 µM
T6 sequence (whole entry): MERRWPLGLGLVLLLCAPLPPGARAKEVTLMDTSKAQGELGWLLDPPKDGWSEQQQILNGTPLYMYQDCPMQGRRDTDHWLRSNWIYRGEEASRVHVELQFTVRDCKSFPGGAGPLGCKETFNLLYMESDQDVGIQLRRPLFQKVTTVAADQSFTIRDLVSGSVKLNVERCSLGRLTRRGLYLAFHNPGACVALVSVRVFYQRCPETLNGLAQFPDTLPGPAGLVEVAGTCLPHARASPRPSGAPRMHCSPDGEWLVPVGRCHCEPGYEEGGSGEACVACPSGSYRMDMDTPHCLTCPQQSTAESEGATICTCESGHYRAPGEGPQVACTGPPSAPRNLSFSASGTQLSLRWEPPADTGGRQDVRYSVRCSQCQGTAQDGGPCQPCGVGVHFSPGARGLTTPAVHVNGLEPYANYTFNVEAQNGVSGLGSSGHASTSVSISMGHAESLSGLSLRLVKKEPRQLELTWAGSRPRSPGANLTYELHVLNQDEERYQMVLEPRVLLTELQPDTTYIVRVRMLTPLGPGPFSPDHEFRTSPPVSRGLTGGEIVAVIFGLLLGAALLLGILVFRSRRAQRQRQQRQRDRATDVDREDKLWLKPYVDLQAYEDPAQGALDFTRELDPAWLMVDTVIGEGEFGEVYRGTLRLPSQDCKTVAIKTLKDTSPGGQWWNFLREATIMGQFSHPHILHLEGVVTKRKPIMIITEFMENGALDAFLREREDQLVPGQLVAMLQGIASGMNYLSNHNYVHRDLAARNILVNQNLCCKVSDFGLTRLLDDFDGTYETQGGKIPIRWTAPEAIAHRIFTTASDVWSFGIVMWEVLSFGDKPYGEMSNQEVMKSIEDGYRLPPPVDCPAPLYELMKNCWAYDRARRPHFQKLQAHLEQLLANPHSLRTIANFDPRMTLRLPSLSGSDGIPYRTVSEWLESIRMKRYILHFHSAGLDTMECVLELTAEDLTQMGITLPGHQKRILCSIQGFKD

[17] = biological target: T6, Ephrin type-A receptor 1 (Homo sapiens); conditions: at 10 µM
[18] = biological target: Ephrin type-A receptor 2 (Homo sapiens) (UniProt P29317); conditions: at 1 µM
[19] = biological target: Ephrin type-A receptor 2 (Homo sapiens) (UniProt P29317); conditions: at 10 µM
[20] = biological target: T7, Ephrin type-A receptor 3 (Homo sapiens) (UniProt P29320); conditions: at 1 µM
T7 sequence (whole entry): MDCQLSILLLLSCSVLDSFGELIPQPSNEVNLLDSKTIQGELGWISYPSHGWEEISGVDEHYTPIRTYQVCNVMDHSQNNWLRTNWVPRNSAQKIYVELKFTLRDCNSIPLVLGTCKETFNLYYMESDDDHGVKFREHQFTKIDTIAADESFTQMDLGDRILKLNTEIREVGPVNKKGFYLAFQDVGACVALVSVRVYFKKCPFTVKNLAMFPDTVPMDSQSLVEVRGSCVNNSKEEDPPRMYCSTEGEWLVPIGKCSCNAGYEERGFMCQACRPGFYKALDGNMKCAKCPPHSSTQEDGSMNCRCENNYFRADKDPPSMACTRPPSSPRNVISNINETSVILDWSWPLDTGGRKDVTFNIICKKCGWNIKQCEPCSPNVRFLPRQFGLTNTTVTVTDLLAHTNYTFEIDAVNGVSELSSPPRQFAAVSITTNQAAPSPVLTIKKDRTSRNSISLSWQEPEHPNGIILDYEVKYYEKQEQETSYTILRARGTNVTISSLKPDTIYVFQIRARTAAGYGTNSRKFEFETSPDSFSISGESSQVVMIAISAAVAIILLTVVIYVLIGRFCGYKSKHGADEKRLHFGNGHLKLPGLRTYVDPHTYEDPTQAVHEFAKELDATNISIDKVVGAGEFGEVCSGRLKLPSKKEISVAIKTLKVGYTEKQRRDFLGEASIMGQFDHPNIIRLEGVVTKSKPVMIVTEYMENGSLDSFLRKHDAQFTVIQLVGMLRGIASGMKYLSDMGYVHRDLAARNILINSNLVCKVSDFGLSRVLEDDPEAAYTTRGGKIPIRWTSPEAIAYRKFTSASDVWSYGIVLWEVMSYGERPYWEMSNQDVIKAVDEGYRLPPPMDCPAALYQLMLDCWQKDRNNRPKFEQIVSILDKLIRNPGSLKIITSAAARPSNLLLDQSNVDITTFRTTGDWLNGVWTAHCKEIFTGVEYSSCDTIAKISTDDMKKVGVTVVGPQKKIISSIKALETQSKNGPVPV

Sequence of Death-associated protein kinase 1 (Homo sapiens) (P53355 whole entry, looked up): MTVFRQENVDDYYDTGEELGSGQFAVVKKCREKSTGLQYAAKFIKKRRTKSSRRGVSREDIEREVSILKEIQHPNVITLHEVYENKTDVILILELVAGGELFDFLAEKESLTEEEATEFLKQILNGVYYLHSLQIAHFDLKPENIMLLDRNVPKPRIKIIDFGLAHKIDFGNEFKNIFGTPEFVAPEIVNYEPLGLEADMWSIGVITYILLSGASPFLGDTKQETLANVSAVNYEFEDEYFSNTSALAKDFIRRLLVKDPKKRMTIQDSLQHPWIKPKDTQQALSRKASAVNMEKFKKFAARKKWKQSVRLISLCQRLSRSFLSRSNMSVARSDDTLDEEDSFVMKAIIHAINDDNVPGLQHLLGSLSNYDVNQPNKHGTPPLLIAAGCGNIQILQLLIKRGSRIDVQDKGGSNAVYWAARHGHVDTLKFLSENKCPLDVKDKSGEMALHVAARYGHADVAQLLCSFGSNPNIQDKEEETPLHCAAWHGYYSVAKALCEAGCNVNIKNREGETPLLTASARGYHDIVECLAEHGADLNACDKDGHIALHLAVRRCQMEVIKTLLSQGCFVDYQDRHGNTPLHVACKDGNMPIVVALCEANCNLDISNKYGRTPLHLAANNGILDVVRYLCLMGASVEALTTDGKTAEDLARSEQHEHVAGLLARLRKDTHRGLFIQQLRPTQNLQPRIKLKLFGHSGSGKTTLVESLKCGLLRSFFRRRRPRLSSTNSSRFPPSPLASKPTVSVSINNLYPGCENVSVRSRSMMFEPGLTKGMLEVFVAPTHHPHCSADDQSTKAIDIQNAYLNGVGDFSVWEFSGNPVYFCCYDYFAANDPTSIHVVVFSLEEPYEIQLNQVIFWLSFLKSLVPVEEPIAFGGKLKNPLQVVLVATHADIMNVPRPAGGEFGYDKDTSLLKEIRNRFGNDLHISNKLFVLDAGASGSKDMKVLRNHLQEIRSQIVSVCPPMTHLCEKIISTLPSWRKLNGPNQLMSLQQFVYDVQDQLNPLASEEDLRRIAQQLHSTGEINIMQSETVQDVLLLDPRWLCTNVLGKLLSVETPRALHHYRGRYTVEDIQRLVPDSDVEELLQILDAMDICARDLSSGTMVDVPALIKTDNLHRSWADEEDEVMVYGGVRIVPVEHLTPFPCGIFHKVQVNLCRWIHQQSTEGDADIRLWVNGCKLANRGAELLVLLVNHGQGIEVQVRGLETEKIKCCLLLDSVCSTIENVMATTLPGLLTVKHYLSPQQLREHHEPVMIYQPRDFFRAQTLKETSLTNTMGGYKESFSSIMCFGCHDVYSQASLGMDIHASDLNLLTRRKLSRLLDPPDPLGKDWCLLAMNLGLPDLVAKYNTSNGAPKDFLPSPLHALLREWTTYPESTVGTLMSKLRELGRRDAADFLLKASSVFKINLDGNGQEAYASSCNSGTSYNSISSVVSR
Sequence of Ephrin type-A receptor 2 (Homo sapiens) (P29317 whole entry): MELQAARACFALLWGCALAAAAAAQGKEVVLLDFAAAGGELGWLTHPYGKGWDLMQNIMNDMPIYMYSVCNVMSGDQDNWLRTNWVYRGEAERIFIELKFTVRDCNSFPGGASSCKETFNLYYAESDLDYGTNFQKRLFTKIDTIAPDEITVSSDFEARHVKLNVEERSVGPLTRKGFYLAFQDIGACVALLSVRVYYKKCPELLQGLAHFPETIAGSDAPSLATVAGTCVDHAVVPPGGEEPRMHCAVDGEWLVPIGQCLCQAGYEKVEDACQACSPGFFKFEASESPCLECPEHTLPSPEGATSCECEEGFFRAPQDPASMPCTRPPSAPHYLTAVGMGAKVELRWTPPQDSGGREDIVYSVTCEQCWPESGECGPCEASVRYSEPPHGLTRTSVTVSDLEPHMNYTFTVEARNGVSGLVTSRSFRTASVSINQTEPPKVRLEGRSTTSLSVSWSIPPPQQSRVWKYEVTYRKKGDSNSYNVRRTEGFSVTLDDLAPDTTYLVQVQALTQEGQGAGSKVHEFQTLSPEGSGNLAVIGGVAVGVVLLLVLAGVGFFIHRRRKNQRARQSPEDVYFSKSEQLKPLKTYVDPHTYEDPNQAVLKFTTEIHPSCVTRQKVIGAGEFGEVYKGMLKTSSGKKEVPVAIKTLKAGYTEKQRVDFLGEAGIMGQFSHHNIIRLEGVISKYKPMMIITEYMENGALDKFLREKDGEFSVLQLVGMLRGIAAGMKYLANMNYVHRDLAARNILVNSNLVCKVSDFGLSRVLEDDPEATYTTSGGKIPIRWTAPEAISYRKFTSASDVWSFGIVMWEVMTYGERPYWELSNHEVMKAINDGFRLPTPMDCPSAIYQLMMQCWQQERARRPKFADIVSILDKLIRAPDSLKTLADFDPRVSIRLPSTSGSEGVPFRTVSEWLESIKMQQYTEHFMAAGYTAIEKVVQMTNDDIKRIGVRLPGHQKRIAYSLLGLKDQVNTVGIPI
Sequence of Death-associated protein kinase 2 (Homo sapiens) (Q9UIK4 whole entry, looked up): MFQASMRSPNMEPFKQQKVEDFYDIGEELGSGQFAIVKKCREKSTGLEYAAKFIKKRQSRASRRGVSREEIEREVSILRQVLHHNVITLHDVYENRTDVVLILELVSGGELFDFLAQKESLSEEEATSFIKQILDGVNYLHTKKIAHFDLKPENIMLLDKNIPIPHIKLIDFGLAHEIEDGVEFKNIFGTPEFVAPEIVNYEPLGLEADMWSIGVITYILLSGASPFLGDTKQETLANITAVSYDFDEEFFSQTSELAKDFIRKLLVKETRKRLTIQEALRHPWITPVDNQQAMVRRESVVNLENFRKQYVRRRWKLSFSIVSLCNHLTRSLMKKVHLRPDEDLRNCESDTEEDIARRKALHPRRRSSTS
Sequence of Epidermal growth factor receptor (Homo sapiens) (P00533 whole entry): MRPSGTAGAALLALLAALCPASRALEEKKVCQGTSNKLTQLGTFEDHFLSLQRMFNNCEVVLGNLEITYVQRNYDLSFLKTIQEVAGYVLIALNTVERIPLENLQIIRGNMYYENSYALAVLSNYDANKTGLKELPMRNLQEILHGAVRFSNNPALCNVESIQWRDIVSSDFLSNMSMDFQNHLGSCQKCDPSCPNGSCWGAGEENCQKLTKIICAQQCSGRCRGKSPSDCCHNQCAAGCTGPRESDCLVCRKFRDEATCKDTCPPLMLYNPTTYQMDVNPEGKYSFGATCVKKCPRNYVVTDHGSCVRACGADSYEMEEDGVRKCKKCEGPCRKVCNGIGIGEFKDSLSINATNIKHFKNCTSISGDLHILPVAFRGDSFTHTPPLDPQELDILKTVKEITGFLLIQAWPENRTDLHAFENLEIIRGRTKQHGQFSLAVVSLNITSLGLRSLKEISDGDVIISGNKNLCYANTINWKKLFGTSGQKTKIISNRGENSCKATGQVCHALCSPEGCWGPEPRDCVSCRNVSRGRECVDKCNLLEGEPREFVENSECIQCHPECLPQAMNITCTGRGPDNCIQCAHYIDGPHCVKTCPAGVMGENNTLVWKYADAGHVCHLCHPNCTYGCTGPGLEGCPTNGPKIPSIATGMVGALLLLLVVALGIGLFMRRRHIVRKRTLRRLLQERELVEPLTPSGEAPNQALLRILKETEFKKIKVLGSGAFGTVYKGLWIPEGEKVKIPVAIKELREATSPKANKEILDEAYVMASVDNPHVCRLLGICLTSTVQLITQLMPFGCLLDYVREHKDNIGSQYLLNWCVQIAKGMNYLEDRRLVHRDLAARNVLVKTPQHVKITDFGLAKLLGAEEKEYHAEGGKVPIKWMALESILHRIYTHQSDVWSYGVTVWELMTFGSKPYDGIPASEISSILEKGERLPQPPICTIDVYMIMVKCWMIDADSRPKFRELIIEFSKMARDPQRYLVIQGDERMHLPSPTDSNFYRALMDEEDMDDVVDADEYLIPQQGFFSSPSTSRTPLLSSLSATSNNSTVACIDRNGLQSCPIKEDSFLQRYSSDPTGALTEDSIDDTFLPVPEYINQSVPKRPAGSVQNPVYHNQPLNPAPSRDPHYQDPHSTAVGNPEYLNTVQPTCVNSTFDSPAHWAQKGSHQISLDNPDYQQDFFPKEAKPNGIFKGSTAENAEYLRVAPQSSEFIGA

SMILES	residual activity [1]	residual activity [2]	residual activity [3]	residual activity [4]	residual activity [5]	residual activity [6]	residual activity [7]	residual activity [8]	residual activity [9]	residual activity [10]	residual activity [11]	residual activity [12]	residual activity [13]	residual activity [14]	residual activity [15]	residual activity [16]	residual activity [17]	residual activity [18]	residual activity [19]	residual activity [20]
O=C(Nc1cccc(Nc2cc(Nc3cccc(C(F)(F)F)c3)ncn2)c1)C1CC1	100%	91%	91%	92%	109%	81%	94%	100%	106%	81%	50%	97%	99%	-2%	-3%	82%	90%	108%	98%	115%
COc1cc2ncnc(N3CCN(C(=O)Nc4ccc(Oc5ccccc5)cc4)CC3)c2cc1OC	102%	93%	112%	98%	242%	106%	117%	115%	142%	120%	101%	92%	98%	–	–	85%	76%	101%	109%	98%
Nc1cccc(-c2cc3c(Oc4cccc(O)c4)ncnc3[nH]2)c1	101%	102%	91%	104%	78%	23%	4%	98%	84%	82%	32%	89%	62%	–	–	2%	-1%	30%	2%	4%
